Assay [1] is described as follows: stimulators of nuclear beta-catenin in C2C12, primary screen, imaging, WNT3A-conditioned medium, mouse C2C12, NPC library (AID 1117326; in the data active means nuclear beta-catenin stimulation mostly above about 4.2%, no sharp cut-off; inactive means mostly below about 10%). The conditions noted are these: stronger effect = higher value.
Assay [2] can be described thus: stimulators of insulin release from INS-1E, primary screen, cell-based, 5 mM glucose, NPC library (AID 1117329;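 active means compound raises insulin release from rat beta cells at 5 mM glucose, no numeric limit stated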). The conditions noted are these: rat INS-1E insulin secretion, at 10 µM, stronger effect = higher value.
Assay [3] can be described thus: growth inhibition of GSK3B-pretreated HCT116 cells – cell-based, CellTiter-Glo, 0.2 to 20 µM (AID 1117336;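 active means compounds lowering colon cancer cell viability after pretreatment blocking the GSK3B kinase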). As to conditions: HCT116 viability after GSK3B inhibitor, at 20 µM, stronger effect = higher value. (In general: In ATP-based viability assays light output follows the ATP content of the culture.)
Assay [4] can be described thus: inhibition of endothelial tube formation, primary screen, imaging, VEGF stimulated, CD31 staining, tube area, NPC library (AID 1117340;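 active means compound that reduces growth-factor-driven endothelial tube area in a mixed cell culture, no cutoff stated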). The conditions noted are these: VEGF-stimulated ADSC/ECFC co-culture, at 10 µM, stronger effect = higher value.
Assay [5] can be described thus: glucagon-like peptide 1 release enhancers, primary assay, NCI-H716 cell line, NPC library (AID 1117341;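 active means compound raises GLP1 secretion from the human gut endocrine cells, with no numeric limit stated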). As to conditions: NCI-H716 cells, at 10 µM, stronger effect = higher value.
Assay [6] is described as follows: HCT116 colon cancer cell growth inhibition, primary screen, CellTiter-Glo luminescence, NPC library (AID 1117342;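 active means compounds that lower survival of HCT116 colon cancer cells in the luminescence readout, no numeric limit stated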). The conditions noted are these: at 20 µM (top of the series).
Assay [7] in a line: CellTiter-Glo luminescent readout of SW480 viability loss, NPC library primary (AID 1117343;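 active means compounds that lower viability of the colon cancer cells in the luminescence readout, with no numeric limit stated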). The conditions noted are these: CellTiter-Glo luminescence; at 20 µM (top of the series) unless noted.
Assay [8] in a line: decreased DLD-1 cellular survival, CellTiter-Glo luminescent readout, NPC compound collection, primary HTS (AID 1117346;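 active means compounds that lower survival of DLD-1 colon cancer cells in the luminescence readout, no cutoff given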). The conditions noted are these: DLD-1 viability, CellTiter-Glo luminescence; at 20 µM (top of the series).
Assay [9] is described as follows: growth inhibition of DIPG glioma cells, dose response, cell-based, SU-DIPG-XVII, MIPE5.0, CellTiter-Glo, qHTS (AID 1347060; cut-off not given, nearly all actives have AC50 up to about 26 µM;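 on AC50: cells exposed to compound for 48 hours before viability readout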). As to conditions: SU-DIPG-XVII viability, CellTiter-Glo ATP luminescence.
Assay [10] can be described thus: growth inhibition of DIPG glioma cells, dose response, cell-based, SU-DIPG-XIII, MIPE4.0, CellTiter-Glo, qHTS (AID 1347061; cut-off not given, nearly all actives have AC50 up to about 37 µM;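 further: cells exposed to compound for 48 hours before readout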). The conditions noted are these: SU-DIPG-XIII viability, CellTiter-Glo ATP luminescence.
A short description of assay [11]: SU-DIPG-VI glioma cell viability, MIPE4.0 library, CellTiter-Glo luminescence, qHTS (AID 1347066; cut-off not given, nearly all actives have AC50 up to about 30 µM;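 further: cells exposed to compound for 48 hours before readout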). The conditions noted are these: CellTiter-Glo ATP luminescence.
A short description of assay [12]: SU-DIPG-XXV glioma cell viability, MIPE5.0 library, qHTS (AID 1347068; cut-off not given, nearly all actives have IC50 up to about 30 µM;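 on IC50: cells exposed to compound for 48 hours before viability readout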). For orientation: Quantitative high-throughput screening tests each substance at several concentrations.
The nature of assay [13]: sensitizers of A549 cells to miR-34 induction, primary screen, imaging, A549 dox-inducible miR-34, nuclei and caspase counts (AID 1347080). The conditions noted are these: A549 miR-34 inducible, Hoechst nuclei count, 48 h.
Assay [14] is described as follows: survival rescue of mitochondrial mutant cells in low glucose, primary screen, MELAS cybrids, Rieske KO mouse fibroblasts, CellTiter-Glo (AID 1508586;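 active means mean z-score across replicates of 1.96 or higher in either the MELAS or the Rieske mutant cell line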;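 further: z relative to plate mean and SD of compound and empty wells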).
A short description of assay [15]: viability rescue of complex I mutant cybrids, primary screen, cell-based, galactose medium, ATP luminescence (AID 1645843;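 active means z-score of at least 1.8 in each of two replicates, scored against plate mean and spread of sample wells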;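 further: positive z means more ATP and so rescue of galactose-driven cybrid death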). As to conditions: complex I mutant cybrid cells, 72 h, stronger effect = higher value.
A short description of assay [16]: growth inhibition of DIPG glioma cells, dose response, cell-based, JHH-DIPG-1, MIPE4.0, CellTiter-Glo, qHTS (AID 1347062; cut-off not given, nearly all actives have AC50 up to about 27 µM). As to conditions: JHH-DIPG-1 viability, CellTiter-Glo ATP luminescence.
Assay [17] can be described thus: viability loss in pontine glioma line – cell-based, SU-DIPG-XXV, MIPE5.0, CellTiter-Glo, qHTS, dose response (AID 1347065; cut-off not given, nearly all actives have AC50 up to about 26 µM;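 further: cells exposed to compound for 48 hours before ATP readout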). As to conditions: CellTiter-Glo ATP luminescence.
Assay [18] in a line: liver-stage malaria parasite growth inhibition, primary screen, cell-based, HepG2, luciferase luminescence, HepG2 viability (AID 624349; in the data active means parasite load remaining mostly below about 12%, no sharp cut-off; inactive means mostly above about 10%;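 further: 100% = mean of DMSO negative control wells on the same plate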). The conditions noted are these: P. berghei liver stage in HepG2, luciferase luminescence, concentration not given here; parasite load remaining: stronger effect = lower value; viability: measured here: HepG2 viability without parasites.
Setting [19] is: stronger effect = lower value, cell number ratio, induced over uninduced.
[20] abbreviates: measured here: relative caspase fold change +Dox/-Dox.
Setting [21] is: measured here: total cells with miR-34 induction, stronger effect = lower value.
[22] abbreviates: measured here: total cells without miR-34 induction.
Where [23] appears, read: MELAS cybrid survival, CellTiter-Glo 48 h, stronger effect = higher value.
The mark [24] stands for this setting: Rieske KO mouse fibroblast survival, CellTiter-Glo 72 h.

Several values for one entry are separate records, joined by “and”; a condition that tells them apart may be missing. Identical values can stand only once. Results filed as inconclusive are left out. Activity calls are given as the source filed them.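 How the source made its calls, unless noted: active means compounds whose cell count with miR-34 switched on is under 0.7 times the count with it off; inactive means the rest.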

As to `CCCCc1oc2ccc(NS(C)(=O)=O)cc2c1C(=O)c1ccc(OCCCN(CCCC)CCCC)cc1`, the nuclear beta-catenin stimulation in assay [1] (at 10 µM) was -3.1% (inactive); in assay [1] (stimulation, at 2 µM) it was 2%. In addition, in assay [2], the insulin secretion stimulation is 2.1% (inactive). Further, the viability decrease in assay [3] is 99.1% (active). The tube area decrease in assay [4] is 109% (active). Moreover, in assay [5], the GLP1 secretion stimulation is -5.9% (inactive). In addition, in assay [6], the inhibition of viability was 99.3% (active). Also, the figures for the viability decrease (inhibition) in assay [7] and in [8] were 102% (active) and 101% (active), respectively. Further, the AC50 in assay [9] was 13.2 µM (active); in assay [10] it was 18.7 µM (active); in [11], 13.2 µM (active). In addition, in [12], the IC50 is 10.5 µM (active). Moreover, the fold change in [13] (setting [19]) was 1.3 (inactive) and 0.866 (inactive); in assay [13] (setting [20]) it was 0.545 and 1.08. For the same molecule, the cell count in assay [13] (setting [21]) is 1680 and 3440; in [13] (setting [22]), 1290 and 3970. Besides, the z-score in [14] (setting [23]) is -1.62 and -0.663 (inactive); in assay [14] (setting [24]), 1.98 and -1.01; in assay [15], -2.66 (inactive).
Regarding `COC(c1ccccc1)(c1ccccc1)[C@H](Oc1nc(C)cc(C)n1)C(=O)O`, the nuclear beta-catenin stimulation is -1.5% (inactive) in [1] (at 10 µM) and 0% in assay [1] (stimulation, at 2 µM). Besides, the insulin secretion stimulation in [2] was 4.3% (inactive). For the same molecule, in [3], the viability decrease was -12.3% (inactive). Further, the tube area decrease in assay [4] is 10.8% (inactive). The GLP1 secretion stimulation in assay [5] was -5.9% (inactive). The inhibition of viability in assay [6] was 6.7% (inactive). Besides, the viability decrease (inhibition) is 9.7% (inactive) in assay [7] and -0.4% (inactive) in assay [8]. Moreover, the outcome in assay [10], in assay [16], in assay [17], in assay [11] and in [12] was inactive.
Consider `Cc1ccccc1C(=O)Nc1ccc(C(=O)N2CCCC(O)c3cc(Cl)ccc32)c(C)c1` (stereo not drawn), for which the nuclear beta-catenin stimulation in assay [1] (at 10 µM) was 3.2% (inactive); in assay [1] (stimulation, at 2 µM), 1.4%. For the same molecule, the insulin secretion stimulation in [2] is 0.15% (inactive). Moreover, the viability decrease in [3] was 52.2% (active). Also, the tube area decrease in assay [4] was 3.5% (inactive). In addition, the GLP1 secretion stimulation in assay [5] was 2% (inactive). In addition, the inhibition of viability in [6] was 38.9% (inactive). Further, the viability decrease (inhibition) in assay [7] was 15.2% (inactive); in [8], 21.9% (inactive). Moreover, the molecule was called inactive in assay [9], in assay [10], in assay [17], in [11] and in assay [12]. In addition, the fold change in [13] (setting [19]) is 0.834 (inactive) and 0.856 (inactive); in [13] (setting [20]), 0.412 and 0.955. Moreover, the cell count in assay [13] (setting [21]) is 8090 and 8960; in [13] (setting [22]), 9700 and 10500. Moreover, the z-score in assay [14] (setting [23]) was 0.131 (inactive) and -0.387 (inactive); in assay [14] (setting [24]), -0.17 and 0.558; in assay [15] it was 0.835 (inactive).
As to `Cc1ccc(C(=O)c2cc(O)c(O)c([N+](=O)[O-])c2)cc1`, the parasite load remaining in assay [18] was 26.1% (inactive). For the same molecule, the viability in assay [18] is 97%. Also, the nuclear beta-catenin stimulation in assay [1] (at 10 µM) is 5.2% (inactive); in assay [1] (stimulation, at 2 µM), 1.2%. Further, the insulin secretion stimulation in [2] is -0.8% (inactive). Moreover, in assay [3], the viability decrease was 43.7% (active). The tube area decrease in [4] is 39.4% (inactive). Besides, the GLP1 secretion stimulation in assay [5] was -3.6% (inactive). The inhibition of viability in assay [6] is 55.5% (active). In addition, the viability decrease (inhibition) was 84.4% (active) in assay [7] and 67.5% (active) in [8]. In addition, the molecule was classed as inactive in assay [9], in assay [10], in assay [16], in assay [17] and in assay [12]. Besides, the fold change in assay [13] (setting [19]) is 0.985 (inactive) and 0.843 (inactive); in [13] (setting [20]), 0.594 and 0.464. Further, the cell count was 8860 and 9320 in assay [13] (setting [21]); 8990 and 11100 in assay [13] (setting [22]). The z-score was -0.224 (inactive) and 0.125 (inactive) and 0.577 (inactive) in assay [14] (setting [23]); -0.152 and -0.0292 and 1.07 in [14] (setting [24]); -0.715 (inactive) in assay [15].

For orientation: AC50 means the concentration giving half of the maximal activity seen. One may read the IC50 as the midpoint of a concentration-inhibition curve. The viability is a read-out of living cells in per cent, often relative to untreated cells.

For the origin of these results see PubChem BioAssay.
